Inconclusive results are not listed. A call without a number means that no potency is given here. Active and inactive are the calls of the source. Unless noted, the call rests on the fitted dose curve; in most records, active means well fitted curve in the direction sought with a large enough effect; inconclusive means small, poorly fitted or top-dose-only effect, or another doubt; inactive means no such curve, though single readings can be large; an effect the other way counts as inactive or inconclusive.
Assays:
[1] = target: DNA repair nuclease/redox regulator APEX1 (Homo sapiens) (UniProt P27695); test: qHTS Validation Assay for Inhibitors of the Human Apurinic/apyrimidinic Endonuclease 1 (APE1) (AID 1705; further: potency means the concentration at half of the fitted maximal effect)
Summary of the method: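 Substrate: 50 nM final fluorophore/quencher THF-abasic duplex. Enzyme preincubated with compounds 15 min, RT. Progress derived from fluorescence difference, third minus first kinetic read.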

[2] = Counterscreen for APE1 Inhibitors: Fluorescent Dye Displacement Validation Assay (AID 1707)
Summary of the method: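 ThO 250 nM + dsDNA 50 nM (THF abasic site, 5'-TAMRA), Tris-HCl pH7.5/50mM NaCl/2 mM MgCl2/0.01% Tween-20; compounds pin-transferred; ex 480/em 540 nm endpoint. Neutral = no compound; no-DNA ThO wells = negative control.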

[3] = qHTS for differential inhibitors of proliferation of Plasmodium falciparum line 7G8 (AID 1815);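 further: parasite growth measured after three days of incubation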
[4] = qHTS for differential inhibitors of proliferation of Plasmodium falciparum line 3D7 (AID 1876); further: potency means the concentration at half of the fitted maximal effect
[5] = qHTS for differential inhibitors of proliferation of Plasmodium falciparum line Dd2 (AID 1882); further: series mostly up to about 29 µM; nearly all actives have a fitted effect of over 65% in size
Summary of the method: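 Dd2-infected erythrocytes (0.3% parasitemia, 2.5% hematocrit final) incubated with compound 72 h at 37 C, 5% CO2; lysed with saponin/Triton buffer containing SYBR Green I, incubated overnight in the dark, then read by fluorescence (485/535 nm). Normalized to 0.29 uM artemisinin and DMSO.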

[6] = qHTS for differential inhibitors of proliferation of Plasmodium falciparum line W2 (AID 1883); conditions: Plasmodium falciparum W2 proliferation inhibition;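 further: potency means the concentration at half of the fitted maximal effect; parasites grown with compound for 72 h before lysis and staining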
[7] = qHTS for differential inhibitors of proliferation of Plasmodium falciparum line HB3 (AID 1886); conditions: Potency: Plasmodium falciparum HB3 proliferation inhibition;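 further: parasites grown with compound for 72 h before SYBR Green readout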; further: potency means the concentration at half of the fitted maximal effect
[8] = target: Ferritin light chain (Equus caballus) (UniProt P02791); test: qHTS Validation Assay for Identification of Novel General Anesthetics (AID 2323); further: series mostly up to about 77 µM
Summary of the method: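 Normalized fluorescence response, scaled between free 1-AMA and 1-AMA/apoferritin complex, fitted to a four-parameter Hill equation for concentration-effect values. Binding mix: 10 uM horse-spleen apoferritin, 50% saturated 1-AMA in PBS; read 380/535 nm after 10 min.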

[9] = target: ATP-dependent DNA helicase Q1 (Homo sapiens) (UniProt P46063); test: qHTS Validation Assay for Inhibitors of RecQ-Like Dna Helicase 1 (RECQ1) (AID 2353)
Summary of the method: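 50 nM RECQ1T1 preincubated 15 min with compound in Tris pH 8.0 buffer with MgCl2, DTT, Tween-20 and 2.5 ug/ml poly(dI-dC); started with 200 nM TAMRA/BHQ-2 forked duplex and 2 mM ATP. Unwinding read as fluorescence (525/598 nm), two reads 2 h apart.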

[10] = target: RecQ-like DNA helicase BLM (Homo sapiens) (UniProt P54132); test: qHTS Validation Assay for Inhibitors of Bloom's syndrome helicase (BLM) (AID 2364)
Summary of the method: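 Forked 20-bp duplex substrate (200 nM, TAMRA/BHQ-2) plus 2 mM ATP added after 15 min compound preincubation with 50 nM enzyme, pH 8.0, poly(dI-dC) 2.5 ug/ml. Strand separation followed by fluorescence (525/598 nm) over 2 h, normalized to enzyme-free and DMSO controls.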

[11] = target: Endonuclease 4 (Escherichia coli (strain K12)) (UniProt P0A6C1); test: Counterscreen for APE1 Inhibitors: qHTS Validation Assay for Inhibitors of Endonuclease IV (AID 1708); further: potency means the concentration at half of the fitted maximal effect; conditions: E. coli endonuclease IV, DNA cleavage fluorescence
Summary of the method: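 qHTS concentration-response format; LOPAC1280 tested under APE1-screen conditions. 2 nM enzyme, 15 min compound preincubation at RT, then 50 nM TAMRA/BHQ-2 abasic substrate; kinetic fluorescence read, three reads at 60 s intervals.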

[12] = qHTS for differential inhibitors of proliferation of Plasmodium falciparum line GB4 (AID 1816);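 further: parasite growth measured after 72 h incubation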
[13] = qHTS for differential inhibitors of proliferation of Plasmodium falciparum line D10 (AID 1877);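 further: parasites grown with compound for 72 h before DNA staining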
[14] = qHTS Assay for Modulators of Human Peripheral Myelin Protein 22 (PMP22) Expression/Activity (AID 1967; active means well fitted curve in the direction sought with a large enough effect in the signal ratio; the % refers to the signal ratio)
Summary of the method: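 Engineered MSC80 cells, Pmp22-promoter green and EF-alpha red luciferase reporters; 24h compound treatment at 37 °C. Concentration-response fits on green, red and ratio signals, each overlap-corrected, with %Activity normalized to untreated wells.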

[15] = target: Lysosomal alpha-glucosidase (Homo sapiens) (UniProt P10253); test: Confirmation of Inhibitors and Activators of Purified Human alpha-Glucosidase (AID 2115; active means well fitted curve in either direction with a large enough effect)
Summary of the method: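 Purified human enzyme (4 nM) with 4-methylumbelliferyl-alpha-D-glucopyranoside (400 uM), compounds up to 77 uM, in citrate/phosphate buffer pH 5.0 with 0.005% Tween-20. After 20 min at RT, stopped at pH 10; fluorescence ex 365/em 440 nm; AC50 from Hill fits.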

Chain of RecQ-like DNA helicase BLM (Homo sapiens) (P54132 whole entry, looked up): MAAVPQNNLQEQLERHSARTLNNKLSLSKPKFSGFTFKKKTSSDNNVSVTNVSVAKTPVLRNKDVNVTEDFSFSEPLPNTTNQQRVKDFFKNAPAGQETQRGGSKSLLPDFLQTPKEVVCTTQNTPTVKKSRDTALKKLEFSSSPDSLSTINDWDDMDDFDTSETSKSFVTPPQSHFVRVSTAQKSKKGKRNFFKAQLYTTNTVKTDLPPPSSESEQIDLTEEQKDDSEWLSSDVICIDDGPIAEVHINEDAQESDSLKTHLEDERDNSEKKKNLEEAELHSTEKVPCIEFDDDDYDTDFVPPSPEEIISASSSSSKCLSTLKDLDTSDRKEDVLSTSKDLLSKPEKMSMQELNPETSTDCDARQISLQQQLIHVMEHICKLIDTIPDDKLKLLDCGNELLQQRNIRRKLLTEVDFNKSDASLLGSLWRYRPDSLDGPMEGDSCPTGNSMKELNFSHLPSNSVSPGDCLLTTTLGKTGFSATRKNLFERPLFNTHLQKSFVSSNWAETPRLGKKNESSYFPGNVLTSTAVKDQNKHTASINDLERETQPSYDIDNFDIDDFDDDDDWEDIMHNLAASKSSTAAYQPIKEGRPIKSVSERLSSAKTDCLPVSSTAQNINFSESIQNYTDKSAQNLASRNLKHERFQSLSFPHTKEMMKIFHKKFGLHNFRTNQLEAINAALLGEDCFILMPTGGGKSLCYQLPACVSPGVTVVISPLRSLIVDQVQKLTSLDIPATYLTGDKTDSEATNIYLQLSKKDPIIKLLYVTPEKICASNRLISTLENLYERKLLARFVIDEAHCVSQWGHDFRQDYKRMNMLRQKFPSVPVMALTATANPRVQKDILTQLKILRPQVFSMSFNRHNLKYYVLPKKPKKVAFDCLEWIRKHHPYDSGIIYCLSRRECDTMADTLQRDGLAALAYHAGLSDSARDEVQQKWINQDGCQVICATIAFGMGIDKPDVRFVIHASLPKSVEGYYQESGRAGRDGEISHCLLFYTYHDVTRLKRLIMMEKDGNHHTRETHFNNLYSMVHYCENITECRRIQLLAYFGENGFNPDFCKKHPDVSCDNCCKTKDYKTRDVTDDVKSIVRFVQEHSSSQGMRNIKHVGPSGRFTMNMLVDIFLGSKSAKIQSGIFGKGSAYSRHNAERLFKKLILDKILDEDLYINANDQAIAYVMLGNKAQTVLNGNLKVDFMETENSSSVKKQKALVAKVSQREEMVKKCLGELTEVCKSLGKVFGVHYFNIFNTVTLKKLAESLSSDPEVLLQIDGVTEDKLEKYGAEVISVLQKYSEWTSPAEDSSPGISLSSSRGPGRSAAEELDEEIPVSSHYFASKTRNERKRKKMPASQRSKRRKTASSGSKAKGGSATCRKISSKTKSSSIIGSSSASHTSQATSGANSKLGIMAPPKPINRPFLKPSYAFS
Chain of Ferritin light chain (Equus caballus) (P02791 2-175 limits assumed): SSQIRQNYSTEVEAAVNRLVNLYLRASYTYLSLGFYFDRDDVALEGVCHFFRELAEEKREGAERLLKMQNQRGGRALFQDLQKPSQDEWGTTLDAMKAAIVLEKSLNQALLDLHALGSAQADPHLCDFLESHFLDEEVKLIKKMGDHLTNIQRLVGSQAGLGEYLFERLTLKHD
Chain of DNA repair nuclease/redox regulator APEX1 (Homo sapiens) (P27695 whole entry, looked up): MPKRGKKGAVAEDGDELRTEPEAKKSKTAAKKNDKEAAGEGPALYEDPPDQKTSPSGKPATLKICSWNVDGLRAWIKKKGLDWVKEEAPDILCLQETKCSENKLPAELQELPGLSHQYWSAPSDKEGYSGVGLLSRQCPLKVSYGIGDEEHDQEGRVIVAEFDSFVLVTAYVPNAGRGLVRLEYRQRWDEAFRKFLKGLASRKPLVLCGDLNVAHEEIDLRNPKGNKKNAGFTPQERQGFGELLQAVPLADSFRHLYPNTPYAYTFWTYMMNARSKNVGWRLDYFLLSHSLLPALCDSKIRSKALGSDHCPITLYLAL
Chain of ATP-dependent DNA helicase Q1 (Homo sapiens) (P46063 whole entry, looked up): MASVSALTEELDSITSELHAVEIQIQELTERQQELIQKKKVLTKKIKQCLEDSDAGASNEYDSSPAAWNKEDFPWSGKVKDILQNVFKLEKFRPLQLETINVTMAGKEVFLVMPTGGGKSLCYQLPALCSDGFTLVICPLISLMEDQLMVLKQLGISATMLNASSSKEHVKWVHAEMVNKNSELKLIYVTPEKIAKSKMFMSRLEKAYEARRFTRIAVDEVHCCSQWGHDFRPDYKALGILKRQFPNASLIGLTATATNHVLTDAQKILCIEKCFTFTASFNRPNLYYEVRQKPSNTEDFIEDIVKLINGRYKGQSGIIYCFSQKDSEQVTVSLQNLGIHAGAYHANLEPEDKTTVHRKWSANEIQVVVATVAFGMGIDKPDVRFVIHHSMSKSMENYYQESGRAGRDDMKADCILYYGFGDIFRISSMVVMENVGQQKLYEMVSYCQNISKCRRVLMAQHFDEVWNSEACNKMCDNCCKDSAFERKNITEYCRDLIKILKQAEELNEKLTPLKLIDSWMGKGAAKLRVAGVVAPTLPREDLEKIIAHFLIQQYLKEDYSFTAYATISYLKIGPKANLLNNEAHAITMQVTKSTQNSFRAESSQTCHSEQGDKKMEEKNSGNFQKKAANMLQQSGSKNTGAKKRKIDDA

SMILES | Potency [1] | outcome [2] | outcome [3] | Potency [4] | outcome [5] | Potency [6] | Potency [7] | outcome [8] | outcome [9] | outcome [10] | Potency [11] | outcome [12] | outcome [13] | outcome [14] | outcome [15]
NC(N)=NCc1cccc(I)c1 | inactive | inactive | inactive | 8.91 µM (active) | inactive | 10 µM (active) | 6.31 µM (active) | inactive | inactive | inactive | – | – | – | – | –
CC(=O)OCC1=C(C(=O)O)N2C(=O)[C@@H](NC(=O)CSc3ccncc3)[C@H]2SC1 | 8.91 µM (active) | inactive | inactive | inactive | inactive | – | inactive | inactive | – | inactive | 15.8 µM (active) | inactive | inactive | inactive | –
CCCCN1C[C@H](O)[C@@H](O)[C@H](O)[C@H]1CO | – | – | – | – | – | – | – | – | – | – | – | – | – | – | inactive
